# PubChem BioAssay
# Calls of active or inactive are those of the source.
# Columns and labels:
# [1] = optical density shifts of acrAB sulA E. coli – strain DRC41, OD650, 48 h, E. coli filamentation inducer project, primary screen (AID 1152); conditions: higher = more signal, called active from +8 up or from −8 down;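 note: E. coli MC1000 strain DRC41 lacking acrAB efflux pump and sulA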
# [2] = probe aLefty1 binding on compound microarray – biochemical, small-molecule microarray, 635/667 nm fluorescence, primary screen (AID 1153); conditions: higher = more signal;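 note: score merges spot fluorescence with signal-to-noise ratio from the scanned slide images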
# [3] = plasmodial surface anion channel blockers, osmotic lysis – cell-based, P. falciparum Indochina, OD700, 1 h, primary screen (AID 1154); conditions: P. falciparum Indochina infected RBC osmotic lysis, higher = more signal, called active from +8 up or from −8 down
# [4] = plasmodial surface anion channel blockers, osmotic lysis – cell-based, P. falciparum Indochina, OD700, 2 h, primary screen (AID 1155);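 note: lysis reports solute entry through the parasite surface anion channel PSAC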; conditions: P. falciparum Indochina infected erythrocytes, higher = more signal, called active from +8 up or from −8 down
# [5] = changes in parasitized red cell lysis, either direction – P. falciparum Indochina, OD700, 3 h, PSAC antagonist project, primary screen (AID 1156); conditions: P. falciparum-infected erythrocytes, osmotic lysis, higher = more signal, called active from +8 up or from −8 down
# [6] = plasmodial surface anion channel blockers, osmotic lysis – cell-based, P. falciparum Indochina, OD700, 18 h, primary screen (AID 1157); conditions: P. falciparum Indochina infected erythrocytes, osmotic lysis OD700, 18 h; higher = more signal, called active from +8 up or from −8 down
# [7] = S6 kinase pathway phospho-S6 level changes – cell-based, A549, cytoblot, luminescence, serum-stimulated, primary screen (AID 1158); conditions: 5 h, higher = more signal;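 note: serum-stimulated A549 lung adenocarcinoma cells; signal is phosphorylated S6 detected by cytoblot immunostaining with HRP secondary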
# [8] = target: NADPH oxidase 2 (Homo sapiens) (UniProt P04839); test: compounds shifting NOX2 Amplex Red fluorescence – cell-based, HEK293-NOX2, PMA-stimulated, NOX inhibitor project, primary screen (AID 1159); conditions: 45 min, higher = more signal, called active from +8 up or from −8 down; note: test concentration not given here
# Chain of NADPH oxidase 2 (Homo sapiens) (P04839 whole entry, looked up): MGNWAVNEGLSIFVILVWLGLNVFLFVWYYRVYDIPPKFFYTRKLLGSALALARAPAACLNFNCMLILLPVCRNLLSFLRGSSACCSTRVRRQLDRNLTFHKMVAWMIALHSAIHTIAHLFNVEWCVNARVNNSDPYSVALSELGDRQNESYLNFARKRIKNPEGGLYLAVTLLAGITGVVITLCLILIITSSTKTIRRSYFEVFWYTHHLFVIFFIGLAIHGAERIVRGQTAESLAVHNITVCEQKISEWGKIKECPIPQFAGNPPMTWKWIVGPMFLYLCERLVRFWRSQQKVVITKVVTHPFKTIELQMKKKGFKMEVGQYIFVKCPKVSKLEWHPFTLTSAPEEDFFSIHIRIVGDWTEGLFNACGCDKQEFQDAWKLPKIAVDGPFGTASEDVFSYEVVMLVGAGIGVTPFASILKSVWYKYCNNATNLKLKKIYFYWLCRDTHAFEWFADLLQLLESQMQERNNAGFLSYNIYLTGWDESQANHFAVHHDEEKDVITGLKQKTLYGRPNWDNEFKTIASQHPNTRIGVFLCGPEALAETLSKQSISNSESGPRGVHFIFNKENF
# [9] = target: NADPH oxidase 4 (Homo sapiens) (UniProt Q9NPH5); test: compounds shifting NOX4 Amplex Red fluorescence – cell-based, HEK293-NOX4, tetracycline-induced, NOX inhibitor project, primary screen (AID 1160); conditions: HEK293-NOX4, Amplex Red H2O2 fluorescence, 45 min; higher = more signal, called active from +8 up or from −8 down
# Chain of NADPH oxidase 4 (Homo sapiens) (Q9NPH5 whole entry, looked up): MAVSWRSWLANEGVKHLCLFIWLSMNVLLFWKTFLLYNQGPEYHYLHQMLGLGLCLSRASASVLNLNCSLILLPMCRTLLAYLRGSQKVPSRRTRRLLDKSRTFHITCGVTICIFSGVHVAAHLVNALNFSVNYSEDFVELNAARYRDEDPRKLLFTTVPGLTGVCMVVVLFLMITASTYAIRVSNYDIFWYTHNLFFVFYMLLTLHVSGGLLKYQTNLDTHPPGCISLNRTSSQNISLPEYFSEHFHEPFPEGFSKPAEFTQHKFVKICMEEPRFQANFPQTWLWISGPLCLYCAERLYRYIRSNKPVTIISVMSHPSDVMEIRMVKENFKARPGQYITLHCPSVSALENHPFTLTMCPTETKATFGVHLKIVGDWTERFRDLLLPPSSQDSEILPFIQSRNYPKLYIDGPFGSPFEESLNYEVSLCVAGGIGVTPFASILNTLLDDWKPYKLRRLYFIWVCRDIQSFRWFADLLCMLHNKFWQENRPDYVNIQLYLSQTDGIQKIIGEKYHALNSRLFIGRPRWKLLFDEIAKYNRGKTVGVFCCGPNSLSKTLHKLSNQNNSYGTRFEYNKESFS
# [10] = target: NADPH oxidase 5 (Homo sapiens) (UniProt Q96PH1); test: compounds shifting NOX5 Amplex Red fluorescence – cell-based, HEK293-NOX5, NOX inhibitor project, primary screen (AID 1161); conditions: HEK293-NOX5, ionomycin, 45 min, higher = more signal
# Chain of NADPH oxidase 5 (Homo sapiens) (Q96PH1 whole entry, looked up): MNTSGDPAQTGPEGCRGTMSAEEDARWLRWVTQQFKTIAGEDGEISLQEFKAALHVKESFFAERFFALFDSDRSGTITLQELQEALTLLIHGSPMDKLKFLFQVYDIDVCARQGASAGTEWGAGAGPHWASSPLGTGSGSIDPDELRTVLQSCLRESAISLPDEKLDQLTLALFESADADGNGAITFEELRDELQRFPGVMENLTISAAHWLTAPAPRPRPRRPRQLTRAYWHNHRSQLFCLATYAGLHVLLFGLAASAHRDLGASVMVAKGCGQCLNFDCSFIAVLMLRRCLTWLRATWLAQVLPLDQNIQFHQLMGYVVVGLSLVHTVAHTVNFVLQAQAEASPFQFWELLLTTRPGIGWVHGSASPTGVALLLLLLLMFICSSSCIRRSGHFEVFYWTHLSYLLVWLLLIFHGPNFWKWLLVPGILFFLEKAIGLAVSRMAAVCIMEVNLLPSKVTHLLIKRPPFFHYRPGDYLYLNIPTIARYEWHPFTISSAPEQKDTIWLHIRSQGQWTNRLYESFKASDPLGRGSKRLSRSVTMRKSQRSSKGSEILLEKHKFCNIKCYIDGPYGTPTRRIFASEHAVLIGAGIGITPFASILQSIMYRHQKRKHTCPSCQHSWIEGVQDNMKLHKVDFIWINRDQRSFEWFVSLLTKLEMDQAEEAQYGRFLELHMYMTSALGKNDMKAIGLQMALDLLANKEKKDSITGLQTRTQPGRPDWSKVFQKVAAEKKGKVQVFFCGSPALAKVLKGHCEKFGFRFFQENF
# [11] = compound effects on lung adenocarcinoma cell viability – A549, calcein-AM fluorescence, 48 h, basal, profiling panel (AID 1162); conditions: higher = more signal; note: test concentration not given here
# [12] = compound effects on differentiated 3T3-L1 adipocyte viability – cell-based, 3T3-L1 adipocytes, calcein-AM fluorescence, 48 h, basal, profiling panel (AID 1163); conditions: 3T3-L1 adipocytes viability, higher = more signal; note: test concentration not given here
# [13] = compound effects on hepatocellular carcinoma cell viability – HepG2, calcein-AM fluorescence, 48 h, basal, profiling panel (AID 1164); conditions: higher = more signal; note: test concentration not given here
# [14] = compound effects on multiple myeloma cell viability – MM1S, calcein-AM fluorescence, 48 h, basal, profiling panel (AID 1165); conditions: higher = more signal; note: test concentration not given here
# [15] = calcein-AM signal in unstimulated myeloma cells – cell-based, calcein-AM fluorescence, 48 h, PK04 Diversity Set, profiling panel (AID 1166); conditions: RPMI8226 myeloma viability, higher = more signal;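 note: cells grown under basal conditions without added stimulus; test concentration not given here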
# [16] = JC-1 mitochondrial signal, unstimulated HepG2 cells – cell-based, JC-1 fluorescence, 24 h, 100 nL compound, profiling panel (AID 1167); conditions: HepG2 mitochondrial potential, higher = more signal; note: test concentration not given here
# [17] = JC-1 mitochondrial signal, unstimulated adipocytes – cell-based, JC-1 fluorescence, 3T3-L1 adipocytes, 24 h, 100 nL compound, profiling panel (AID 1168); conditions: JC-1 mitochondrial fluorescence, higher = more signal, called active from +8 up or from −8 down; note: test concentration not given here
# [18] = JC-1 mitochondrial signal, unstimulated myeloma cells – cell-based, JC-1 fluorescence, RPMI8226, 24 h, 100 nL compound, profiling panel (AID 1169); conditions: JC-1 mitochondrial potential fluorescence, higher = more signal; note: test concentration not given here
# [19] = JC-1 mitochondrial signal, unstimulated MM1S myeloma – cell-based, JC-1 fluorescence, 24 h, 100 nL compound, profiling panel (AID 1170); conditions: MM1S mitochondrial potential, higher = more signal; note: test concentration not given here
# [20] = resazurin metabolic signal in A549 cells – cell-based, resazurin fluorescence, 24 h, PK04 Diversity Set, profiling panel (AID 1171); conditions: A549 viability, higher = more signal, called active from +8 up or from −8 down; note: test concentration not given here
SMILES,z-score [1],composite z-score [2],z-score [3],z-score [4],z-score [5],z-score [6],z-score [7],z-score [8],z-score [9],z-score [10],z-score [11],z-score [12],z-score [13],z-score [14],z-score [15],z-score [16],z-score [17],z-score [18],z-score [19],z-score [20]
COCCOC(=O)N1C(=O)[C@@]2(c3cc(C#CCNC(N)=O)ccc31)[C@H](c1ccc(O)cc1)N1[C@H](c3ccccc3)[C@H](c3ccccc3)OC(=O)[C@H]1[C@@H]2C(=O)NC[C@H](O)c1ccccc1,-0.388 (inactive),0.101,1.3 (inactive),1.1 (inactive),0.205 (inactive),0.559 (inactive),0.155,1.01 (inactive),0.326 (inactive),0.253,-0.276,-0.202,0.108,0.208,-0.197,-1.48,-0.563 (inactive),0.326,-0.0292,-0.803 (inactive)
CC(C)c1ccc(NN2C(C(O)c3ccc(N(C)C)cc3)C=CC3C(=O)N(c4ccccc4)C(=O)C32)cc1 (stereo not given),-0.448 (inactive),0.544,1.72 (inactive),1.05 (inactive),0.655 (inactive),1.32 (inactive),-0.183,-1.14 (inactive),-0.983 (inactive),-2.39,1.1,-1.62,0.974,-0.36,-0.368,-0.337,-1.22 (inactive),0.149,-0.811,-0.0686 (inactive)
CCOC(=O)C1=CC[C@@H](c2ccccc2Cl)N(S(=O)(=O)c2ccc(C)cc2)C1,0.0023 (inactive),0.276,4.85 (inactive),-0.477 (inactive),-0.981 (inactive),-1.69 (inactive),0.676,0.358 (inactive),-0.832 (inactive),-0.93,-0.378,-0.529,0.15,-1.63,-1.51,4.34,-0.0958 (inactive),-0.329,-1.99,-0.561 (inactive)
O=C1N(CCS(=O)(=O)c2ccccc2)c2ccccc2C[C@@]12COC(c1ccc(OCCCO)cc1)=N2,-2.43 (inactive),0.0804,23.6 (active),8.71 (active),2.58 (inactive),0.764 (inactive),-0.616,0.759 (inactive),1.04 (inactive),-0.312,-0.683,0.294,-1.48,-2.06,-0.517,-2.09,0.7 (inactive),-1.06,-0.554,-0.455 (inactive)
CCOC(=O)C[C@H]1[C@H](OC(=O)Cc2ccc3c(c2)OCO3)[C@@H](NC(=O)c2ccc(-c3ccccc3)cc2)c2cc(OCCCO)ccc2N1C(=O)c1ccccc1,2.36 (inactive),-0.122,8.3 (active),1.63 (inactive),-0.825 (inactive),0.505 (inactive),-0.0321,-0.588 (inactive),0.674 (inactive),1.8,1.8,0.127,1.66,-0.262,0.0317,3.09,-0.288 (inactive),0.965,-0.0178,0.328 (inactive)
COCCOC(=O)N1C(=O)[C@@]2(c3cc(C#CCNC(N)=O)ccc31)[C@H](C(=O)N1CCc3cc(OC)c(OC)cc3C1)[C@H]1C(=O)O[C@H](c3ccccc3)[C@H](c3ccccc3)N1[C@@H]2c1ccc(OCCO)cc1,1.3 (inactive),-0.361,3.93 (inactive),1.37 (inactive),0.695 (inactive),0.778 (inactive),0.412,0.825 (inactive),0.869 (inactive),-0.0832,-0.21,0.743,-0.0192,0.128,0.115,-0.691,1.66 (inactive),-0.468,-0.864,0.0245 (inactive)
CN1C=C(C(=O)OCCS(C)(=O)=O)C(C(=O)OCCS(C)(=O)=O)=CC(CCCO)=CC1C1CC1 (stereo not given),1.07 (inactive),0.026,1.43 (inactive),0.63 (inactive),0.483 (inactive),0.16 (inactive),0.471,-2.51 (inactive),-1.07 (inactive),-1.38,-0.731,0.197,1.23,0.509,0.535,0.838,0.448 (inactive),0.326,-1.09,0.129 (inactive)
COc1ccc(CCNC(=O)[C@@]2(Sc3ccc(C)cc3)CC(=O)N(Cc3ccccc3Cl)[C@@H]2c2ccc(CO)cc2I)cc1,0.265 (inactive),0.198,9.86 (active),0.902 (inactive),1.53 (inactive),0.231 (inactive),0.0671,1.54 (inactive),-1.54 (inactive),1.32,0.507,-1.07,0.334,-1.41,-1.54,0.167,-0.0114 (inactive),-0.474,-1.96,-0.478 (inactive)
C=C[C@H](COC(C)=O)N(Cc1ccc(OC(C)=O)c(OC)c1)S(=O)(=O)c1ccc(Br)cc1,1.49 (inactive),0.19,3.23 (inactive),-1.11 (inactive),-0.827 (inactive),-1.15 (inactive),2,-4.68 (inactive),-0.87 (inactive),-1.95,1.18,0.139,0.285,0.594,0.394,0.43,1.19 (inactive),0.825,-0.886,0.353 (inactive)
